Screening results deposited in PubChem by National Center for Advancing Translational Sciences (NCATS).
Only a selection was taken, and hits are over-represented in it overall.
Pf Dd2 inh – qHTS Primary assay for Inhibitors of Plasmodium falciparum Dd2 growth in vitro; P. falciparum Dd2 growth, SYBR Green, 72 h; Potency, µM (highest dose often 28.9 µM), actives largely listed as inhibitors; 120,000 tested, 4.3% active; AID 1347417, 2020; active = well fitted inhibition curve with a large enough effect; also: nearly all actives have a fitted effect of over 65% in size
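Infected erythrocytes (Dd2, 0.3% parasitemia, 2.5% hematocrit final) are added to compound in RPMI-1640/Albumax II medium, grown 72 h at 37C in low oxygen, then lysed with saponin/Triton-X containing SYBR Green and read by fluorescence.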
Each line names hits and unclear results; the compound was inactive in the other large screens.

Cc1ccc(C(CC(=O)N2CCC(C)CC2)c2cn(C)c3ccccc23)cc1 (configuration not stated)	none
CC(C)C[C@@H]1N[C@H](C(=O)N2CCOCC2)Cc2cn(Cc3ccncc3)c3cccc1c23	Pf Dd2 inh 10µM
N#CCn1nc2n(c1=O)CCN(C(=O)NCCc1ccccc1)CC2	none
CCc1nc(-c2c3n(c(=O)n(CC(=O)Nc4cc(F)ccc4F)c2=O)CCCCC3)no1	none
CC(=O)N1CCC2(CC1)CC(C(C)C)=NO2	none
Cc1ccc2oc(=O)c3cnn(CC(=O)Nc4cccc(C(F)(F)F)c4)c3c2c1	Pf Dd2 inh 1.1µM
Cc1nnc(-c2cc(C(=O)NCC(C)C)ccn2)n1CCc1ccccc1	none
Cn1nnnc1SCCCNCc1cc(Cl)ccc1OCc1ccccc1	Pf Dd2 inh 7.9µM
CCOc1ccccc1CNC(=O)c1noc(-c2ccc3c(c2)OCO3)n1	none
CCOC(=O)N1CCc2c(sc(NCc3cccc(F)c3)c2C(=O)Nc2ccc(OC)cc2OC)C1	Pf Dd2 inh 4µM
COc1ccc(CN2Cc3[nH]nc(-c4ccc(C(=O)N5CCOCC5)cc4)c3CC2=O)cc1	none
COc1coc(CN2Cc3[nH]cnc3CC2C(=O)O)cc1=O (configuration not stated)	none
Cn1c(=O)c2c(c3ccccc31)OC(=O)CC2c1cccc(Cl)c1 (configuration not stated)	none
Cc1oc(-c2ccccc2F)nc1Cn1c(SCc2ccccc2F)nc2ccncc21	none
Cc1ccc(-c2noc(-c3ccccc3NC(=O)C3CC(=O)N(c4ccc(C)cc4)C3)n2)cc1 (configuration not stated)	Pf Dd2 inh 1.4µM
Cc1ccccc1CSc1nc2cc(C(=O)NC3CCCC3)ccc2c(=O)n1Cc1ccccc1	none
CC(=O)c1cc(CC(=O)N[C@@H]2COCC[C@@H]2OCc2ccccc2)cs1	none
O=c1[nH]ccn1C1CCN(Cc2cccc3ccccc23)CC1	none
COc1ccccc1CNS(=O)(=O)c1cc(Br)cc2c1N(C(=O)C1CC1)CC2	none
CCC(=O)Nc1sc2c(c1C(=O)Nc1ccc(OC)cc1)CCC(C(C)(C)C)C2 (configuration not stated)	none
Cc1oc(C(O)c2ccccc2)nc1C(=O)Nc1ccc2c(c1)NC(=O)CO2 (configuration not stated)	Pf Dd2 inh 10µM
COc1ccc(CC(=O)N2CCC(CC(=O)NCc3ccccc3)C2)cc1 (configuration not stated)	none
COc1ccc(NC(C)=O)cc1NC(=O)C1CC(=O)N(c2n[nH]c3ccccc23)C1 (configuration not stated)	none
CCN(Cc1ccccc1)Cc1nnc2cc(-c3nc(-c4ccccc4)no3)ccn12	none
COc1cccc(C(=O)N2CCC(Oc3ncccc3C(=O)N3CCCCC3)C2)c1 (configuration not stated)	none
COc1ccc(N2CCN(C3CCCN(CC4CC4)C3)CC2)cc1 (configuration not stated)	none
COc1ccc2cc(C3CN(S(=O)(=O)c4cn(C)cn4)CCO3)ccc2c1 (configuration not stated)	none
Cc1noc2c(NCc3cccnc3)cc(-c3ccc(Cl)cc3)nc12	none
CC(C)c1ccc(CN2CCC3(CC2)OCCN(c2ccc(F)cc2)C3=O)cc1	none
CN(C)C(=O)c1c(NC(=O)c2ccccc2F)sc2c1CCCC2	none
CNC(=O)c1noc2c1CN(CC1(O)CNCCOC1)CC2 (configuration not stated)	none
CCC[S+](=O)([O-])N1CCN(C(=O)N2CC3CC(C2)[C@H]2CCCC(=O)N2C3)CC1 (some centres not stated)	none
C=CCS(=O)(=O)NCc1cccnc1N1CCN(c2ccccc2OC)CC1	none
Cn1cnnc1CC1CCN(C(=O)c2ccccc2)CC1	none
COc1ccc(C(=O)N2CCCC2c2nc(CCOc3ccc(F)cc3)no2)cc1 (configuration not stated)	none
O=[N+]([O-])c1cc(-c2nc(-c3ccco3)no2)ccc1NCc1ccccc1	none
CN(Cc1ccoc1)C1CCc2nn(C)c(=O)n2CC1 (configuration not stated)	none
COc1ccc(C(=O)Nc2nc3c(s2)C[C@@H]2[C@](C)(CO)[C@H](O)CC[C@@]2(C)[C@@H]3CC(=O)NCCNC(C)=O)cc1	none
CC(C)C[C@@H]1N[C@H](C(=O)NCC2CC2)Cc2cn(Cc3nccn3C)c3cccc1c23	none
COc1ccc(C(=O)Nc2nc3ccccc3n2CCOc2ccc(Cl)cc2)cc1	Pf Dd2 inh 11µM
COc1cc(NC(=O)Cn2c(=O)n(CC3CCC(C(=O)NCCc4ccccc4)CC3)c(=O)c3ccccc32)cc(OC)c1 (configuration not stated)	Pf Dd2 inh 0.89µM
Cc1cc(C(=O)N[C@@H]2C[C@H](Cn3cc(CN4CCS(=O)(=O)CC4)nn3)[C@@H](O)[C@H]2O)no1	none
CN(CC1(CO)CCC1)C(=O)C1CCC(=O)N(CCc2ccc(Cl)cc2)C1 (configuration not stated)	none
CN(Cc1ccccc1)C1(C(=O)NC2CCC(O)CC2)Cc2ccccc2C1 (configuration not stated)	none
COc1ccc(CCc2nc3nccc(-c4ccccc4)n3n2)cc1OC	none
COCC1CN(C2CCC2)CC12CCN(C(=O)c1ccccc1OC)CC2 (configuration not stated)	none
Cc1ccc(C)c(CN2C(=O)c3ccccc3S(=O)c3ccc(C(=O)NCc4ccccc4Cl)cc32)c1 (configuration not stated)	none
COc1cccc(-c2cc(C(=O)NCCn3nc(C)c(Cl)c3C)[nH]n2)c1	none
